Experimental data reported in article PMC4336329 (PLoS ONE, 2015).
Out of some 310,000 compounds screened, about 14,000 (4.5%) showed an effect of 50% or more. The effect is printed as a negative number. This is one part of a sample in which strong results are shown more often than they occur.

What follows are compounds tested against human ether-à-go-go-related gene (hERG) potassium channel (human, UniProt Q12809) (assay: primary screen, population patch clamp on CHO cells stably expressing hERG; higher = less effect of the substance).
Sequence of human ether-à-go-go-related gene (hERG) potassium channel (Q12809 whole entry, looked up): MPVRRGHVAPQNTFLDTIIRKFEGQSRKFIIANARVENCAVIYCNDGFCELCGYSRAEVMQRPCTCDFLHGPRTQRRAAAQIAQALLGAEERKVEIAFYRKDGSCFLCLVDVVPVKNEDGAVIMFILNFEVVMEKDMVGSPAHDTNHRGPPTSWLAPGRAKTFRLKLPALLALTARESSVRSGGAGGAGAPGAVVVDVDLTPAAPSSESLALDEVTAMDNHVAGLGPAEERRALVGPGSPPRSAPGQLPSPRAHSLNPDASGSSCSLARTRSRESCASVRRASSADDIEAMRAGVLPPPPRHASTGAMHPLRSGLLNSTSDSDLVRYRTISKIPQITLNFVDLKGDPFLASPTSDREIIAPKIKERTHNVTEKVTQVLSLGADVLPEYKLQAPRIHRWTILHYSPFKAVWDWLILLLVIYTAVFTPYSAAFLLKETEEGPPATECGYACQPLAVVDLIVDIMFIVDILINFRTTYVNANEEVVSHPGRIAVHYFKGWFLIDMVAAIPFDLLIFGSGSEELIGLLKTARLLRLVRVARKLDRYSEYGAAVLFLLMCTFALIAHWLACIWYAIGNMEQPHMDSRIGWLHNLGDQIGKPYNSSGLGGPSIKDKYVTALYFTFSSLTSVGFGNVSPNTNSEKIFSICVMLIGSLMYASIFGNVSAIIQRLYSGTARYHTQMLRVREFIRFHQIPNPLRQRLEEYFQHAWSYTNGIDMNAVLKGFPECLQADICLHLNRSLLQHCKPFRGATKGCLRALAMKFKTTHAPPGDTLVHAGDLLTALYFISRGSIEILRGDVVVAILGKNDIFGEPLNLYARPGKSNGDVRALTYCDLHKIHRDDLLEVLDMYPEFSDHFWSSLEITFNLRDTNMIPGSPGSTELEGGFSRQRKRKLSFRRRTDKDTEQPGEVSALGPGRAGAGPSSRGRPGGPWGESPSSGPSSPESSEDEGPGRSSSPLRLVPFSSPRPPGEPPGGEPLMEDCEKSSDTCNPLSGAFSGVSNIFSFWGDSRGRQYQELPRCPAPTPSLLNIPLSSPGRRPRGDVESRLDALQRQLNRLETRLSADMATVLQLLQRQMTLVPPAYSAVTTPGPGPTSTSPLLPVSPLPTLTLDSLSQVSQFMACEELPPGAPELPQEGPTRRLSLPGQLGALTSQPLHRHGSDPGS
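Further: peak tail current of the secondary pulse compared with the same well before compound.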

SMILES	hERG current change (%, negative = inhibition) at 10uM [%]
CCc1noc(C)c1C(=O)N1CCCC(N2CCN(c3ccc(F)cc3)CC2)C1 (stereo not drawn)	-27.2
Nc1nc(CN2CCN(c3cccc(Cl)c3)CC2)nc(N2CCCc3ccccc32)n1	-6.96
CC(C)Oc1ccc(OCCn2c(S(=O)(=O)O)nc3c(N)ncnc32)cc1	15.9
C[C@H](N)C(=O)N1CCC(C(=O)N[C@@H](Cc2ccccc2)C(=O)Nc2ccc(F)cc2)CC1	-5.88
CCOC(=O)CNC(=O)N1CCCC(C(=O)c2ccc3c(c2)OCO3)C1 (stereo not drawn)	11.1
COc1ccc(N)c2c1C(=O)c1ccccc1C2=O	-10.4
COc1ccc(/C=N/NC(=O)C(=O)Nc2ccccn2)cc1OC	-27.2
Cc1nc2ccc([N+](=O)[O-])cc2c(=O)n1Cc1ccc(F)cc1	-26.2
Cc1cccc2cc(CN(CCc3ccccc3)C(=O)N3CCOCC3)c3nnnn3c12	12.5
CC(=O)C(Cc1ccccc1)NC(=O)CN1CCN(Cc2ccccc2)CC1 (stereo not drawn)	-5.57
COc1cccc(-c2nc(CS(=O)(=O)CC(=O)Nc3cc(C)ccc3C)c(C)o2)c1	7.02
CCN(CC)S(=O)(=O)c1cccc(NC(=O)COc2ccc(Cl)cc2Br)c1	2.59
CCn1cnc2cc(NCc3ccc(Br)cc3)ccc21	-61.3
CCN(c1ccc2c(c1)OCO2)S(=O)(=O)c1cc(Br)cc2c1N(C(=O)C1CC1)CC2	8.05
CC(OC(=O)c1ccc(-n2cnnn2)cc1)C(=O)Nc1ccccc1F (stereo not drawn)	-23.2
COc1ccccc1N1CCN(Cc2nc(N)nc(Nc3ccccc3)n2)CC1	-69.6
O=C(Nc1ccc(Br)cc1)C1C2C=CC3(O2)C1C(=O)N(CCN1CCCCC1)C3C(=O)NC1CCCCC1 (stereo not drawn)	-59.8
COc1ccc(C)cc1N(CC(=O)O)S(=O)(=O)c1ccc(C)cc1	17.1
Cc1ccc(OCC(=O)Nc2ccc(C(N)=O)cc2)cc1	16.5
CC(C)CCN1CCN(Cc2cccc(C(F)(F)F)c2)CC1CCO (stereo not drawn)	-55.1
S=c1[nH]nc(-c2ccncc2)n1/N=C/C=C/c1ccccc1	8.71

SMILES	hERG current change (%, negative = inhibition) at 10uM [%]
Cc1nn(C(C)C(=O)NCCCN2CCCCCC2)c(=O)c2c1sc1ccccc12 (stereo not drawn)	-28.1
Br.Cn1c(=N)n(CC(=O)c2ccc(Cl)c(Cl)c2)c2ccccc21	-64.1
O=C(N/N=C(\c1ccccc1)c1cccnc1)c1cc(O)ccc1O	16.4
O=C(CCc1ccc(S(=O)(=O)N2CCOCC2)cc1)N/N=C/c1ccc(O)c(O)c1O	18.9
CCCn1ncc(CN2CCC(C(=O)Nc3cccc(-c4cccc(F)c4)c3)CC2)c1C	-71.7
CCc1nnc(NC(=O)CSc2nnc(CNc3ccc(OC)cc3)n2CC)s1	13.1
COc1ccc(CN2CCC(Oc3ccc(C(=O)NCc4ccccn4)cc3)CC2)c(F)c1	-12.6
Cc1ccc(C)c(N2CCN(C(=O)CCS(=O)(=O)c3ccc4c(c3)oc(=O)n4C)CC2)c1	-48.6
Cc1sc2ncnc(Sc3nc4ccccc4s3)c2c1C	5.53
O=C(N/N=C/c1ccc(OC(=O)c2cccs2)cc1)c1ccc(F)cc1	10
CCC(C)CCN1C(Nc2ccccc2)=NC[C@@H]1Cc1ccccc1 (stereo partly drawn)	-59.6
O=C(Nc1ccccc1N1CCCCC1)c1cccc(Cl)c1	13.5
COC(=O)c1ccc(C(=O)N2CCCC(N3CCN(c4ccccc4)CC3)C2)nc1 (stereo not drawn)	-22.4
COc1ccc(-c2cn3cccnc3n2)cc1F	12.2
Cc1cc(Br)ccc1NC(=O)CNC(=O)c1ccc(-n2cncn2)c([N+](=O)[O-])c1	-59.9
O=C(NCc1ccco1)c1cc2sccc2n1Cc1ccccc1	-15.7
Cc1cc(=O)oc2cc(OCCCC[n+]3ccccc3)ccc12.[Br-]	4.72
Cc1ccccc1-c1cc(C(=O)N2CCCC2)c2ccccc2n1	-47.9
Cc1nonc1CC(=O)N1CCCC(C(=O)c2ccc(Cl)cc2)C1 (stereo not drawn)	-8.66
CC(=O)c1ccc(-c2ccc(C(=O)NC3CCCCCC3)o2)cc1	26
CCCC(=O)c1ccc(N2CCN(C(=O)OCC)CC2)c(F)c1	-14.2
